RXFP1 agonist – qHTS Assay for Agonists of the Relaxin Receptor RXFP1; Relaxin receptor 1 (Homo sapiens), Q9HBX9; HEK293T-RXFP1 cAMP TR-FRET, 30 min; response scale: percent of porcine relaxin response, buffer zero; Potency, µM (highest dose often 57.5 µM), without a hit: top-dose activation, actives largely listed as activators; 0.3% of 370,000 active; AID 2676, 2010; further: potency means the concentration at half of the fitted maximal effect; on the % scale 0 is the no-effect control and ±100 the full control effect; nearly all actives have a fitted effect of over 60% in size
Target sequence (Q9HBX9 whole entry, looked up): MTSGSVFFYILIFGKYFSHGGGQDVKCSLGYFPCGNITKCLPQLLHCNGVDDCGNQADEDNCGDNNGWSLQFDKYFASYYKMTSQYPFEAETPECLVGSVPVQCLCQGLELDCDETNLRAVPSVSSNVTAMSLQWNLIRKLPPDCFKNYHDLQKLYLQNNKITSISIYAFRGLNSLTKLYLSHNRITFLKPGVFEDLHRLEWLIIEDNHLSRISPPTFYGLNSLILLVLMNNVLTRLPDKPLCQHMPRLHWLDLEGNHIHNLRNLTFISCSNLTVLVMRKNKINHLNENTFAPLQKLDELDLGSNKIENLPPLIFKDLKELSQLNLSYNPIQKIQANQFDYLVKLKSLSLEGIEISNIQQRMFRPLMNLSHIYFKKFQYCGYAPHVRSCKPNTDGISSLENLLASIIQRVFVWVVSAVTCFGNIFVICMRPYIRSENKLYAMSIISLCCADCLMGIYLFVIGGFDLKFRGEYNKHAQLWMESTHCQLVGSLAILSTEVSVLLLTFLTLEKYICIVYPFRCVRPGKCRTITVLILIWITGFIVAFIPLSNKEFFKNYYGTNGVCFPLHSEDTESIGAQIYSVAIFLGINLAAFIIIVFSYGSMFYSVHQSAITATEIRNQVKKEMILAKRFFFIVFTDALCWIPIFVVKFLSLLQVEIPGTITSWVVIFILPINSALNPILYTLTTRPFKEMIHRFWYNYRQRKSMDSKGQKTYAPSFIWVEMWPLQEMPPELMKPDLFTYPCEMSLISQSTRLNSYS
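HEK293 cells stably expressing RXFP1, treated 30 min at 37C with compounds plus PDE4 inhibitor Ro 20174; cAMP measured by HTRF TR-FRET. Normalized to buffer and 29 nM porcine relaxin; EC50 by Hill fit.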
Mm-Cpn inhibitor – Inhibitors of TCP-1 ring complex (TRiC) of Methanococcus maripaludis (MmCpn): qHTS; 0.031% of 330,000 active; purified Mm-Cpn ATPase, ADP Transcreener TR-FRET; Potency, µM (top dose mostly 76.9 µM), without a hit: top-dose activity, negative = inhibition, actives largely listed as inhibitors; further: potency means the concentration at half of the fitted maximal effect; on the % scale 0 is the no-effect control and ±100 the full control effect; nearly all actives have a fitted effect of over 80% in size
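Measured: ADP formation by purified Mm-CPN. Conditions: 25 nM protein, 10 uM ATP, Tris pH 7.4 with Mg2+, K+ and DTT, 37°C for 30 min. Detection: Transcreener HTRF after 30 min at room temperature.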
CCT modulator – High-Throughput Screening for Modulators of Cytosolic Chaperonin Activity. purified chaperonin ATPase assay, HTRF ADP detection, 30 min. activity change, % (concentration not given with the values), hits read low. 0.3% of 360,000 active. AID 651819, 2012; in the data active means activity change below about -30%; further: on the % scale 0 is the no-effect control and ±100 the full control effect
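First, chaperonin was dispensed at 40 nM or 20 nM final depending on batch activity. Next, compounds were pinned at 76 uM and ATP added at 10 uM. After 30 min at 37 °C, ADP detection reagents ran 30 min at ambient temperature.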
gsp antag – qHTS for Antagonists of gsp, the Etiologic Mutation Responsible for Fibrous Dysplasia/McCune-Albright Syndrome: qHTS. gsp-mutant cells, cAMP HTRF, 30 min. 0.4% of 340,000 active. Potency, µM (highest dose often 76.9 µM), without a hit: at the top dose activity change, negative = inhibition, most hits filed as inhibitors; calls by dose curve; cell line not stated here;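 further: intracellular cAMP measured with PDE inhibitor Ro 20-1724 present during compound exposure; potency means the concentration at half of the fitted maximal effect; on the % scale 0 is the no-effect control and ±100 the full control effect; nearly all actives have a fitted effect of over 65% in size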
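G418-selected cells were plated in DMEM/10% FBS for 16-24 h at 37C, then treated with compounds plus the PDE inhibitor […] (300 uM solution added) for 30 min at 37C. Intracellular cAMP was measured by HTRF after 30 min lysis at room temperature.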
RXFP1 antag – qHTS Assay for Antagonists of the Relaxin Receptor RXFP1 | HEK293-RXFP1, relaxin-stimulated cAMP HTRF, 30 min; stronger effect = lower value | activity change, negative = inhibition, % at 57.5 µM | 0.59% of 350,000 active;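 active means activity change of -60% or lower, but not beyond a set lower limit; inconclusive means change between -60% and -40%, or beyond the set limit; inactive means change above -40%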; further: on the % scale 0 is the no-effect control and ±100 the full control effect
gsp agonist – qHTS for Agonist of gsp, the Etiologic Mutation Responsible for Fibrous Dysplasia/McCune-Albright Syndrome: qHTS; gsp mutant cells, cAMP HTRF, 30 min; Potency, µM (titrated, usually from 76.9 µM), for inactives: at the highest dose activation (cAMP increase), most hits filed as activators; 0.13% of 340,000 active; AID 624287, 2012; active means well fitted activation curve with a large enough effect; inconclusive means small, poorly fitted or top-dose-only effect, or another doubt; inactive means no such curve, though single readings can be large or run the other way; cell line not stated here;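 further: phosphodiesterase inhibitor Ro 20-1724 added with compounds to block cAMP breakdown; potency means the concentration at half of the fitted maximal effect; nearly all actives have a fitted effect of over 60% in size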
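Cells stably selected in G418 were plated at 2000/well, grown 16-24 hr, then given compounds in DMSO with the PDE inhibitor […] (300 uM solution added) for 30 min at 37C; cAMP was read by HTRF.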
* hit, by the source's call; [ ] = remark or other dose. An excerpt weighted towards active compounds, which were near 1.2% of everything screened. Unless noted, the call rests on the fitted dose curve; in most records, active means well fitted curve in the direction sought with a large enough effect; inconclusive means small, poorly fitted or top-dose-only effect, or another doubt; inactive means no such curve, though single readings can be large; an effect the other way counts as inactive or inconclusive.

What do the screens show for `CN(C)[C@@H](CCOc1cccc2ccccc12)c1ccccc1`?
RXFP1 antag: -31

What do the screens show for `O=C(/C=C/c1ccccc1)/C=C/c1ccccc1`?
RXFP1 agonist: 6%; Mm-Cpn inhibitor: -6%; CCT modulator: -1; gsp antag: 20%; RXFP1 antag: -67*; gsp agonist: 0%

Results for COc1ccc(CC(=O)Nc2nc(-c3ccc(OC)c(OC)c3)cs2)cc1OC ?
RXFP1 agonist: 1%; Mm-Cpn inhibitor: 1%; CCT modulator: -2; gsp antag: 28µM*; RXFP1 antag: -27; gsp agonist: 4%[15.4 µM]

Results for CC1CCCCC1NC(=O)COC(=O)c1ccc([N+](=O)[O-])o1 (stereo not given) ?
RXFP1 agonist: 2%; Mm-Cpn inhibitor: 0%; CCT modulator: 1; gsp antag: 2%; RXFP1 antag: 39; gsp agonist: 10%[15.4 µM]

Results for CC(C)CCOc1ccccc1Cn1c(=O)sc2ccccc21 ?
RXFP1 agonist: -2%; RXFP1 antag: inconclusive

How did CC/C(=N\NC(=O)c1nnn(-c2nonc2N)c1CN(C)c1ccccc1)c1ccccc1 do in these assays?
RXFP1 agonist: 3%; Mm-Cpn inhibitor: 1%; CCT modulator: -67*; gsp antag: 1%; RXFP1 antag: -102*; gsp agonist: -5%

How did O=C(CCS(=O)(=O)c1ccc(Cl)cc1)NCCN1C(=O)S/C(=C\c2ccccc2F)C1=O do in these assays?
RXFP1 agonist: 1%; Mm-Cpn inhibitor: 1%; CCT modulator: -1; gsp antag: 50µM*; RXFP1 antag: -4; gsp agonist: -2%

How did C[C@@H]1CCN(C(=O)[C@H](CCCN=C(N)N)NS(=O)(=O)c2cccc3c2NC[C@H](C)C3)[C@@H](C(=O)O)C1 do in these assays?
RXFP1 antag: 11

How did Cc1ccc(Sc2c(C=O)c3ccccc3n2C)cc1 do in these assays?
RXFP1 agonist: 12%; Mm-Cpn inhibitor: -19%; CCT modulator: 0; gsp antag: -4%; RXFP1 antag: 14; gsp agonist: 18µM*

What do the screens show for `COc1cc2c(cc1OC)C(COc1ccc3c(C)cc(=O)oc3c1)N(C(=O)Cc1ccccc1)CC2` (stereo not given)?
RXFP1 agonist: 35µM*; RXFP1 antag: -6

What do the screens show for `C[C@@H](O[C@H]1OCCN(Cc2n[nH]c(=O)[nH]2)[C@H]1c1ccc(F)cc1)c1cc(C(F)(F)F)cc(C(F)(F)F)c1`?
RXFP1 antag: -60*

What do the screens show for `COc1ccccc1N1CCN(C(=O)c2cc3ccc4ccc(C)[nH]c4c3n2)CC1`?
RXFP1 agonist: -3%

How did COC(=O)c1scc(-c2ccc(C)cc2)c1S(=O)(=O)Nc1cccc(C(F)(F)F)c1 do in these assays?
RXFP1 agonist: 23%; RXFP1 antag: -10

What do the screens show for `O=S1(=O)CCN2C(Cc3ccc(SC(F)F)cc3)=CSC2=N1`?
RXFP1 agonist: -1%; Mm-Cpn inhibitor: 1%; CCT modulator: -2; gsp antag: 32µM*; RXFP1 antag: -9; gsp agonist: inconclusive

What do the screens show for `Nc1c(I)cc(I)c(C(=O)N(CCC(=O)O)c2ccccc2)c1I`?
RXFP1 antag: -19
